# Screening results as filed in PubChem.
# Compounds with a hit are over-represented: about 8.9% of the library has one in this group of screens.
# D1 mod: D1 dopamine receptor (human) allosteric modulation | HEK293 D1, CRE-luciferase, dopamine EC30 potentiation; actives deviate in either direction | AID 641 | B-score at 10 µM | P21728 | actives 5.9% (n = 58,000);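 active = luminescence count or its row- and column-corrected plate score outside the 99.7% band of the plate's sample wells, on either side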
# WNV protease inh: inhibitors of West Nile virus NS2B-NS3 protease; P06935; z-score (no concentration beside the values); WNV NS2B-NS3 protease, fluorogenic substrate Ex360/Em465; active compounds read low; actives 0.18% (n = 65,000); in the data active = z-score below about -3
# M1 agonist: agonists of M1 muscarinic receptor | B-score at 10 µM | AID 626 | actives 3% (n = 64,000) | CHO-M1 cells, Fluo-4 calcium fluorescence, agonist mode; active compounds read high;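 active = fluorescence rise, raw or as B-score row- and column-corrected plate score, outside the 99.7% band of its plate's samples, either direction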
# Htt clearance: compounds clearing mutant huntingtin protein | HeLa Exon1htt(103Q)mCFP, aggregate imaging; zero = plate's median compound well | actives 0.42% (n = 47,000) | inhibition, % at 1.5 µM;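 active = inhibition of aggregate fluorescence above about 70%, also judged a hit by eye on the cell image, limit read from the data, passing the limit was not always enough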;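 also: cells exposed to compound for three days before fixation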
# M1 antag: blocks the rat M1 muscarinic receptor response to acetylcholine; CHO-M1 cells, Fluo-4 calcium, ACh EC80 antagonist mode; active compounds read low; B-score at 10 µM; actives 3.4% (n = 64,000); AID 628;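 active = calcium fluorescence response, raw or row-and-column corrected B-score, differing from the plate sample mean either way at a set confidence level, mostly lower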
# Target sequence (P08482 whole entry, looked up): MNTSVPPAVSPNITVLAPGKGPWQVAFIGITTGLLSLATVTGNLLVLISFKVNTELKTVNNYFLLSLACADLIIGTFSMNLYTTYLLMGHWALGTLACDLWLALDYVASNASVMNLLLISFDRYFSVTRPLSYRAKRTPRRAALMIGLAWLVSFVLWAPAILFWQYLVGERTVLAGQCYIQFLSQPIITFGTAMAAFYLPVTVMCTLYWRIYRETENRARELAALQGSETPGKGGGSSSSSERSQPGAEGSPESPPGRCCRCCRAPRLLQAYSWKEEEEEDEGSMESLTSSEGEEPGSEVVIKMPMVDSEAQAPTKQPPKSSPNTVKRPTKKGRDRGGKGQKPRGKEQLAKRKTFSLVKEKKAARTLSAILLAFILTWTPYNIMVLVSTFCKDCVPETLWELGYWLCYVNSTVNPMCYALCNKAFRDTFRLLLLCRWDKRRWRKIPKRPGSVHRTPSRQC
# D1 PAM confirm: D1 receptor (human) allosteric modulation, confirmed | shares compounds with D1 mod | HEK293 D1 CRE-luciferase, dopamine EC30 potentiation; active compounds read high | luminescence at 10 µM | actives 88% (n = 2,200) | AID 642;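 active = luminescence in either of two replicates above the same-plate mean plus 3 SD of the low-dose dopamine control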
# D1 ag no DA: activates D1 CRE-luciferase signal without dopamine present. shares compounds with D1 mod. HEK293 D1 CRE-luciferase, luminescence, no dopamine; active compounds read high. luminescence at 10 µM. actives 0.8% (n = 1,900); in the data active = luminescence above about 3900
# Isoprot counter: counter-screen for D1 modulators: isoproterenol response in HEK293 cells; actives 63% (n = 2,200); HEK293 D1 CRE-luciferase, isoproterenol EC30 counter-screen; AID 647; calls only at 10 µM; shares compounds with D1 mod;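 active = luminescence in either replicate above plate mean of wells with a partly effective reference agonist dose plus 3 SD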;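 also: isoproterenol raises cAMP through native beta-adrenoceptor Gs so signal bypasses D1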
# Hits are given with their value; . = inactive; / = no result given; + = active, no number.
SMILES,D1 mod,WNV protease inh,M1 agonist,Htt clearance,M1 antag,D1 PAM confirm,D1 ag no DA,Isoprot counter
COc1ccc(-c2ccc(=O)[nH]n2)cc1,8.21,.,.,.,.,10236,.,+
CCOC(=O)c1ccc(Oc2cc(C)nc(SC)n2)cc1,3.01,.,.,.,.,8484,.,.
Cc1nn(-c2ccccc2)c2c1/C(=N/O)CC(C)(C)C2,11.5,.,.,.,.,11596,.,+
CC(C)(C)OC(=O)N1CCOCCOCCN(C(=O)OC(C)(C)C)CCOCCOCC1,.,.,.,.,.,/,/,/
CCC(C)(C)NC(=O)C(c1cccn1C)N(Cc1ccc(OC)cc1)C(=O)Cn1nnc2ccccc21 (stereo not given),/,/,/,.,/,/,/,/
COc1ccccc1-c1nnc(SCC(=O)Nc2nc(-c3ccccc3)cs2)n1C,2.9,.,.,/,.,.,.,.
N#Cc1ccccc1Cn1c(=O)n(Cc2ccc(C(=O)NCc3ccco3)cc2)c(=O)c2ccccc21,4.38,.,.,/,.,18988,.,+
O=C(NC1CCCCCC1)c1ccc(CN2CCOCC2)cc1,/,/,/,.,/,/,/,/
COc1ccc(CCNC(=O)CN2C(=O)c3ccccc3S2(=O)=O)cc1OC,4.29,.,.,/,.,7364,.,+
OCc1nc2ccccc2n1CCCOc1ccc(Br)cc1,.,.,.,.,.,/,/,/
Cc1c(NS(C)(=O)=O)c(=O)n(-c2ccccc2)n1C,.,.,.,/,.,/,/,/
CCc1nc(N2CCOCC2)c(C#N)c2c1COC(C)(C)C2,5.6,.,.,/,.,15288,/,+
CC1(C)Cc2nc(N3CCOCC3)c(C#N)cc2CO1,2.8,.,.,/,.,9156,/,.
COCCOC(=O)C1=C(C)NC2=C(C(=O)CCC2)C1c1ccc2c(c1)OCO2 (stereo not given),.,.,.,/,.,/,/,/
CCCCOc1ccc(C(=O)Nc2cccc(C)n2)cc1,.,.,.,.,.,/,/,/
CCn1c(SCC(N)=O)nc2c(c1=O)C1(CCCC1)Cc1ccccc1-2,.,/,.,/,.,/,/,/
Cn1c(=O)n(CC(=O)N2CCOCC2)c2ccccc21,.,.,.,.,.,/,/,/
COc1ccc(C(=O)N2CCc3cc(OC)c(OC)cc3C2)cc1OC,3.7,.,.,.,.,9712,.,+
CCCCSc1nc(CCC)cc(=O)[nH]1,5.3,.,.,.,.,15600,.,+
COc1ccc(CCNC(=O)c2cnc3n(c2=O)CCS3)cc1OC,4.73,.,.,.,.,9460,.,+
CCOc1ccc(N/C(SC)=C(/C#N)C(N)=O)cc1,5,.,.,/,.,6796,.,.
CSc1c(C#N)c(N)c(C#N)c2c1COC(C)(C)C2,25,.,.,.,.,28108,.,+
CCOC(=O)CCc1nc2ccccc2[nH]c1=O,.,.,.,.,.,/,/,/
CCOc1nc(C)ccc1-c1noc(-c2ccco2)n1,7.2,.,.,.,.,16212,.,+
C=CCSc1nc2ccccc2c(=O)[nH]1,2.98,.,.,/,.,9580,.,.
SMILES,D1 mod,WNV protease inh,M1 agonist,Htt clearance,M1 antag,D1 PAM confirm,D1 ag no DA,Isoprot counter
COc1cc(OC)c(-c2nn3c(-c4cccnc4)nnc3s2)cc1OC,.,.,.,/,.,/,/,/
COc1cccc(-c2nnc(NC(=O)c3ccc(S(=O)(=O)N4CC(C)OC(C)C4)cc3)o2)c1 (stereo not given),2.8,.,.,.,.,.,.,.
COc1ccc(CCNS(=O)(=O)c2ccccc2)cc1OC,4.18,.,.,.,.,15812,.,+
CCc1nc2ccccc2c(C(=O)OC2CCOC2=O)c1C (stereo not given),5.4,.,.,/,.,11292,.,+
COc1ccc(-c2nc(C#N)c(NC(C)c3ccccc3)o2)cc1OC (stereo not given),6.81,.,.,.,.,12956,/,.
FC(F)Oc1ccc(-c2csc(Cc3nnc4n3CCCCC4)n2)cc1,.,.,.,.,.,/,/,/
Cc1nnc(SCCn2c(N3CCN(c4ccccc4)CC3)nc3c2c(=O)n(C)c(=O)n3C)s1,.,.,.,/,.,/,/,/
CCOC(=O)C1=C(C)Nc2ncnn2C1/C=C/c1ccccc1 (stereo not given),2.8,.,.,.,.,11572,.,+
CCNc1nc(N2CCOCC2)nc(N(c2ccccc2)c2ccccc2)n1,.,.,.,.,.,/,/,/
O=C(CCNS(=O)(=O)c1ccc(Br)s1)N1CCN(c2ccccc2)CC1,.,.,.,.,.,/,/,/
Cn1c(=O)c2c(nc(SCC(=O)Nc3ccc(N4CCOCC4)c(Cl)c3)n2C)n(C)c1=O,.,.,.,/,.,/,/,/
